This note sets out measurements from PubChem BioAssay (NCATS).

Records with an inconclusive call do not appear. This is one part of the list. Calls of active or inactive are those of the source. Unless noted, the call rests on the fitted dose curve; in most records, active means well fitted curve in the direction sought with a large enough effect; inconclusive means small, poorly fitted or top-dose-only effect, or another doubt; inactive means no such curve, though single readings can be large; an effect the other way counts as inactive or inconclusive.

The target of assay [1] is DNA repair nuclease/redox regulator APEX1 (Homo sapiens) (UniProt P27695). Nature of the assay: qHTS Validation Assay for Inhibitors of the Human Apurinic/apyrimidinic Endonuclease 1 (APE1) (AID 1705; further: potency means the concentration at half of the fitted maximal effect). Put shortly:
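Substrate: 50 nM final fluorophore/quencher THF-abasic duplex. Enzyme preincubated with compounds 15 min, RT. Progress derived from fluorescence difference, third minus first kinetic read.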

The nature of assay [2]: Counterscreen for APE1 Inhibitors: Fluorescent Dye Displacement Validation Assay (AID 1707). Put shortly:
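Thiazole Orange displacement from dsDNA: 250 nM ThO with 50 nM TAMRA-labelled abasic-site (tetrahydrofuran) duplex in 50 mM Tris-HCl pH7.5, 50mM NaCl, 2 mM MgCl2, 0.01% Tween-20. Loss of endpoint fluorescence (ex 480 nm, em 540 nm) flags DNA binders.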

A short description of assay [3]: qHTS for differential inhibitors of proliferation of Plasmodium falciparum line 7G8 (AID 1815).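 Further: parasite growth measured after three days of incubation.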 Further: potency means the concentration at half of the fitted maximal effect.
Assay [4] in a line: qHTS for differential inhibitors of proliferation of Plasmodium falciparum line GB4 (AID 1816).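 Further: parasite growth measured after 72 h incubation.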 Further: potency means the concentration at half of the fitted maximal effect. Conditions: Potency: Plasmodium falciparum GB4 proliferation inhibition.
Assay [5] is described as follows: qHTS for differential inhibitors of proliferation of Plasmodium falciparum line 3D7 (AID 1876). Further: potency means the concentration at half of the fitted maximal effect.
Assay [6] is described as follows: qHTS for differential inhibitors of proliferation of Plasmodium falciparum line D10 (AID 1877).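 Further: parasites grown with compound for 72 h before DNA staining.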 Further: potency means the concentration at half of the fitted maximal effect.
Assay [7] in a line: qHTS for differential inhibitors of proliferation of Plasmodium falciparum line Dd2 (AID 1882). Further: nearly all actives have a fitted effect of over 65% in size. Further: potency means the concentration at half of the fitted maximal effect. Conditions: Potency: Plasmodium falciparum Dd2 proliferation inhibition. In outline: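 SYBR Green I DNA fluorescence read-out, ex 485/em 535 nm. Signals were normalized to 0.29 uM artemisinin and DMSO wells, then corrected using vehicle-only plates flanking each stack. Parasite growth ran 72 h in erythrocytes before lysis.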

A short description of assay [8]: qHTS for differential inhibitors of proliferation of Plasmodium falciparum line HB3 (AID 1886).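 Further: parasites grown with compound for 72 h before SYBR Green readout.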 Further: potency means the concentration at half of the fitted maximal effect. As to conditions: Potency: Plasmodium falciparum HB3 proliferation inhibition.
A short description of assay [9]: qHTS Assay for Modulators of Human Peripheral Myelin Protein 22 (PMP22) Expression/Activity (AID 1967; active means well fitted curve in the direction sought with a large enough effect in the signal ratio; the % refers to the signal ratio). In outline: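 Engineered MSC80 cells, Pmp22-promoter green and EF-alpha red luciferase reporters; 24h compound treatment at 37 °C. Concentration-response fits on green, red and ratio signals, each overlap-corrected, with %Activity normalized to untreated wells.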

The target in assay [10] is Ferritin light chain (Equus caballus) (UniProt P02791). Description: qHTS Validation Assay for Identification of Novel General Anesthetics (AID 2323). Further: potency means the concentration at half of the fitted maximal effect. Put shortly:
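Normalized fluorescence response, scaled between free 1-AMA and 1-AMA/apoferritin complex, fitted to a four-parameter Hill equation for concentration-effect values. Binding mix: 10 uM horse-spleen apoferritin, 50% saturated 1-AMA in PBS; read 380/535 nm after 10 min.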

Assay [11] addresses ATP-dependent DNA helicase Q1 (Homo sapiens) (UniProt P46063). Description: qHTS Validation Assay for Inhibitors of RecQ-Like Dna Helicase 1 (RECQ1) (AID 2353). Further: potency means the concentration at half of the fitted maximal effect. Put shortly:
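50 nM RECQ1T1 preincubated 15 min with compound in Tris pH 8.0 buffer with MgCl2, DTT, Tween-20 and 2.5 ug/ml poly(dI-dC); started with 200 nM TAMRA/BHQ-2 forked duplex and 2 mM ATP. Unwinding read as fluorescence (525/598 nm), two reads 2 h apart.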

The target in assay [12] is RecQ-like DNA helicase BLM (Homo sapiens) (UniProt P54132). Nature of the assay: qHTS Validation Assay for Inhibitors of Bloom's syndrome helicase (BLM) (AID 2364). In outline: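 50 nM BLM preincubated 15 min at room temperature with compound in pH 8.0 Tris buffer containing 2.5 ug/ml poly(dI-dC); started with 200 nM TAMRA/BHQ-2 forked duplex and 2 mM ATP (final). Unwinding read as TAMRA fluorescence increase, two reads 2 h apart.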

Assay [13] deals with Endonuclease 4 (Escherichia coli (strain K12)) (UniProt P0A6C1). Description: Counterscreen for APE1 Inhibitors: qHTS Assay for Inhibitors of Endonuclease IV (AID 2565). Put shortly: (§1)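 Cleavage of a quenched abasic-site DNA duplex (50 nM, 5'-TAMRA, 3'-BHQ-2) by 2 nM enzyme is followed as fluorescence increase. Compounds are preincubated with enzyme 15 min at room temperature before substrate addition.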

Assay [14] deals with DNA repair nuclease/redox regulator APEX1 (Homo sapiens) (UniProt P27695). Nature of the assay: Confirmation qHTS Assay for Inhibitors of the Human Apurinic/apyrimidinic Endonuclease 1 (APE1) (AID 2572).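 Further: fluorescence gain from purified APE1 cutting a TAMRA/BHQ-2 THF abasic duplex; nearly all actives have a fitted effect of over 30% in size.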 Put shortly:
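Readout: kinetic fluorescence (Ex 525, Em 598 nm) from APE1 incision of a 5'-TAMRA, 3'-BHQ-2 duplex containing a THF abasic site at 50 nM final. Compound preincubation 15 min, room temperature.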

Assay [15] in a line: qHTS for differential inhibitors of proliferation of Plasmodium falciparum line W2 (AID 1883).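 Further: parasites grown with compound for 72 h before lysis and staining.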 Further: potency means the concentration at half of the fitted maximal effect. Conditions: Potency: Plasmodium falciparum W2 proliferation inhibition.
A short description of assay [16]: Cytometric Cell-Based qHTS for Inhibitors of the mTORC1 Signaling Pathway in MEF (Tsc2-/-, p53-/-) Cells (AID 2660).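 Further: percent of cells above a phospho-rpS6 to PI ratio cutoff in each well; series mostly up to about 38 µM.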 In outline: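 Readout: Alexa-488 phospho-rpS6 (Ser235/236) intensity divided by PI intensity, thresholded against 7.5 nM rapamycin wells and reported as % positive cells. PI cell count served as the viability measure. Compound exposure was 24 hrs at 37 degree Celsius.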

A short description of assay [17]: High Content Imaging Cell-Based qHTS for Inhibitors of the mTORC1 Signaling Pathway in MEF (Tsc2-/-, p53-/-) Cells (AID 2666).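 Further: percent of cells scored positive for phospho-rpS6 Ser235/236 immunostaining by imaging.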 Put shortly:
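Phospho-rpS6 (Ser235/236) immunofluorescence, normalized and scored as % positive cells using rapamycin and DMSO controls, was read in empty-vector Tsc2-/-, p53-/- MEFs after 24 h compound exposure at 37 C; propidium iodide counted cells.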

Assay [18] can be described thus: High Content Imaging Cell-Based qHTS for Inhibitors of the mTORC1 Signaling Pathway in MEF Cells (AID 2667). Further: potency means the concentration at half of the fitted maximal effect. Put shortly: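 WT MEFs (Tsc2-/-, p53-/- re-expressing Tsc2), in DMEM + 10% FBS, were treated with compound for 24 h at 37 C. Cells were then fixed and stained for phospho-rpS6 Ser235/236 with propidium iodide as cell count. Values are % positive cells, with thresholds set against rapamycin-treated cells.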

Assay [19] has as its target Endonuclease 4 (Escherichia coli (strain K12)) (UniProt P0A6C1). Nature of the assay: Counterscreen for APE1 Inhibitors: qHTS Validation Assay for Inhibitors of Endonuclease IV (AID 1708). Put shortly: as §1

Sequence of RecQ-like DNA helicase BLM (Homo sapiens) (P54132 whole entry, looked up): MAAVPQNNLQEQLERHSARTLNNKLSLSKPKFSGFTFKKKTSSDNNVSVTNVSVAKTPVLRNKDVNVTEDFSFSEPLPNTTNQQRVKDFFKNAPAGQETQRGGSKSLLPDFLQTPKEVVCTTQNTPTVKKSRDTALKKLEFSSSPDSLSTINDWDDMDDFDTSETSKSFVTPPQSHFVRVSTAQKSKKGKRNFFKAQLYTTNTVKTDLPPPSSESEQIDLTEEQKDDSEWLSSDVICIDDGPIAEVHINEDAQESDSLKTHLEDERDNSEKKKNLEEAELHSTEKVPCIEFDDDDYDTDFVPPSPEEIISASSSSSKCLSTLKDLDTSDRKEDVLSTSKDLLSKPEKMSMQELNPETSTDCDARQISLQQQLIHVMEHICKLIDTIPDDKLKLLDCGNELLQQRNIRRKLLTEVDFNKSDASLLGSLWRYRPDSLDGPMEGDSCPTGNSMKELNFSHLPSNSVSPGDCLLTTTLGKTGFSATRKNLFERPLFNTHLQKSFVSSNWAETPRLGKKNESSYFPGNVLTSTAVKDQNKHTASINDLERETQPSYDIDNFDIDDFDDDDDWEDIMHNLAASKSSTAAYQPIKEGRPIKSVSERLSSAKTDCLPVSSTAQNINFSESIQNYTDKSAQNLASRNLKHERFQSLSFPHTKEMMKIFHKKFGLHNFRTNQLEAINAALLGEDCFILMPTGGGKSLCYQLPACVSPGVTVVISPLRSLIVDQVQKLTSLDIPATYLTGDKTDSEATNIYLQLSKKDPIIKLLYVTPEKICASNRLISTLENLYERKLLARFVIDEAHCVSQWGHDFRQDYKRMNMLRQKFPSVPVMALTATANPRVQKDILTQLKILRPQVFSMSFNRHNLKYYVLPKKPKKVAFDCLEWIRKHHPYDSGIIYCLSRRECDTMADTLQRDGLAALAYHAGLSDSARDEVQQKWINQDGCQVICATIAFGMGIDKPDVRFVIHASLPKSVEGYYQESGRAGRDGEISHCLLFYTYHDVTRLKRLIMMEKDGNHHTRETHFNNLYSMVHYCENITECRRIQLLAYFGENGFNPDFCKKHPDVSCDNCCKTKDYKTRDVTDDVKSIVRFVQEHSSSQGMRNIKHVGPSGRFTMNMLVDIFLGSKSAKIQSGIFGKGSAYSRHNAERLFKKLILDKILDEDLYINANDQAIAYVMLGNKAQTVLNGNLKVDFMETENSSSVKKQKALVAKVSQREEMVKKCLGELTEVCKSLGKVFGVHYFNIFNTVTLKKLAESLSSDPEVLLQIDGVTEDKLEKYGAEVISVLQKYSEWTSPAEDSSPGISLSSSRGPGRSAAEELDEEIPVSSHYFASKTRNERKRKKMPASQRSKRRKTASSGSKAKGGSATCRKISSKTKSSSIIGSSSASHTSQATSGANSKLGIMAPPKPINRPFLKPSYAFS
Sequence of DNA repair nuclease/redox regulator APEX1 (Homo sapiens) (P27695 whole entry, looked up): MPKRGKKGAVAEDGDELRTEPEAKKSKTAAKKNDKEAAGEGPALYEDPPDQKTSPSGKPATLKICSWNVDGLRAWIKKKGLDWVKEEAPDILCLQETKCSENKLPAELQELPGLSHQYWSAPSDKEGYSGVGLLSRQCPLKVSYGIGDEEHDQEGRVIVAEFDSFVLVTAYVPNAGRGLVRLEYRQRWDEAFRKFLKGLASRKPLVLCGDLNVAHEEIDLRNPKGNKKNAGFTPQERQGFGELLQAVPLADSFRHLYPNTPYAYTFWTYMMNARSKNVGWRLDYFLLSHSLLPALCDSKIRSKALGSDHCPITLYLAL
Sequence of Ferritin light chain (Equus caballus) (P02791 2-175 limits assumed): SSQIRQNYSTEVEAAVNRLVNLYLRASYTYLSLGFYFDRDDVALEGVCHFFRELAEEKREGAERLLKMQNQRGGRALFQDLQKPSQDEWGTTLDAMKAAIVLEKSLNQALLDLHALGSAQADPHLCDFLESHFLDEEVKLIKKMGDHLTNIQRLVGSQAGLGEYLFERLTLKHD
Sequence of ATP-dependent DNA helicase Q1 (Homo sapiens) (P46063 whole entry, looked up): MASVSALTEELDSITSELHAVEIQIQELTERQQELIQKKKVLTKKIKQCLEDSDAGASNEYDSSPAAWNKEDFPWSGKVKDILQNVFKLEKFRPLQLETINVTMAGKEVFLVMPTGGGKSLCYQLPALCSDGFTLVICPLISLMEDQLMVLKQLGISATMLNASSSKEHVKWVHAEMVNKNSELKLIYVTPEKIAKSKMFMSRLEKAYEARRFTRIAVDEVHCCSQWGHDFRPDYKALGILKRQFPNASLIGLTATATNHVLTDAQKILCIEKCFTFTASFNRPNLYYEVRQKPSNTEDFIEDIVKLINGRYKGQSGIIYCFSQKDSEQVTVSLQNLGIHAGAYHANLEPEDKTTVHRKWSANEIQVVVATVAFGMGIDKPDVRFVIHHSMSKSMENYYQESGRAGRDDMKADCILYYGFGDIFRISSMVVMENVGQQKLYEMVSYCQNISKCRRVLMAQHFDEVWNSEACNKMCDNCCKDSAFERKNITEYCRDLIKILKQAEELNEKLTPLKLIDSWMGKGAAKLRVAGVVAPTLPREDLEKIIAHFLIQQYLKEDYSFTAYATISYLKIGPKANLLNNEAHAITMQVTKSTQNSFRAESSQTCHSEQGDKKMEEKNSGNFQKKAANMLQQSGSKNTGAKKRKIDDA

Turning to `CO/N=C(\C(=O)N[C@@H]1C(=O)N2C(C(=O)O)=C(COC(C)=O)CS[C@H]12)c1csc(N)n1` (stereo in doubt), the Potency in assay [1] is 2.24 µM (active); in assay [11], 10 µM (active). The Potency result in [2], in [3], in [4], in [5], in assay [6] and in assay [7] was “inactive” each time. Further, the Potency entry in assay [8], in assay [10], in assay [12], in [13] and in assay [14] was “inactive” each time. In addition, the outcome in assay [9] was inactive.

Regarding `O=C(O)CC1CCCc2ccccc2C1O` (stereo not drawn), the Potency entry in assay [1], in assay [2], in assay [3], in [4], in assay [5] and in assay [6] was “inactive” throughout. The Potency entry in assay [7], in assay [15], in assay [8], in assay [10], in [11] and in [17] was “inactive” each time. The Potency entry in [18] was “inactive”. The molecule was called inactive in assay [9] and in assay [16].

For the molecule `NC(=O)C(=O)O`, the Potency result in [1], in assay [2], in [3], in assay [4], in assay [5] and in assay [6] was “inactive” in each case. Besides, the Potency result in [7], in assay [15], in assay [8], in [10], in assay [11] and in assay [17] was “inactive” throughout. Besides, the Potency result in [18] was “inactive”. The call in assay [9] and in assay [16] was inactive.

For `O=C(O)CC[C@@H](C(=O)O)N1C(=O)c2ccccc2C1=O`, the Potency result in assay [1], in [2], in [3], in [4], in assay [5] and in [6] was “inactive” throughout. Also, the Potency entry in assay [7], in [15], in [8], in assay [10], in assay [11] and in assay [12] was “inactive” in each case. Further, the Potency result in assay [17] and in [18] was “inactive” each time. For the same molecule, in [16], the call was inactive.

With `CCCCCCCCCCCCCCCCCC(=O)OC(CC(=O)O)C[N+](C)(C)C` (stereo not drawn), the Potency entry in assay [1], in assay [2], in [3], in [4], in [5] and in [6] was “inactive” throughout. Further, the Potency entry in assay [7], in assay [15], in assay [8], in [11], in assay [12] and in assay [17] was “inactive” in each case. For the same molecule, the Potency entry in assay [18] was “inactive”. Moreover, in [16], the result was inactive.

Take `Clc1ccc(N2CCN(Cc3c[nH]c4ncccc34)CC2)cc1`: the Potency result in assay [1], in assay [2], in assay [19], in [7], in assay [10] and in assay [11] was “inactive” throughout. The Potency result in [12], in assay [17] and in assay [18] was “inactive” throughout. For the same molecule, the call in assay [16] was inactive.

Regarding `c1cnc2c(c1)ccc1cccnc12`, the Potency entry in assay [1], in [2], in assay [10], in assay [11], in assay [12] and in assay [17] was “inactive” each time. For the same molecule, the Potency is 1.58 µM (active) in assay [3]; 2 µM (active) in assay [4]; 2 µM (active) in assay [5]; 2.51 µM (active) in [6]; 2 µM (active) in assay [7]; 1 µM (active) in assay [15]. Also, the Potency in [8] was 2 µM (active); in assay [18] it was 0.0465 µM (active). The outcome in [16] was inactive.

Consider `S=C(S)OC1CC2CC1C1CCCC21` (stereo not drawn), for which the Potency entry in assay [1], in [2], in assay [3], in assay [4], in assay [5] and in assay [6] was “inactive” each time. The Potency result in assay [7], in [15], in assay [8], in assay [11], in assay [17] and in [18] was “inactive” each time. In addition, the molecule was called inactive in [9] and in [16]. The Potency in assay [10] was 17.8 µM (active).
